# Source: PubChem BioAssay AID1240 (Sanford-Burnham Center for Chemical Genomics, 2008)
# About 800 (1.6%) of roughly 50,000 compounds showed an effect of 50% or more. This is one part of a sample in which strong results are shown more often than they occur.
# Molecular target: Bcl-2-like protein 10 (Homo sapiens) (UniProt Q9HD36)
# Assay: TR3 peptide-Bcl-B binding displacers, biochemical primary FP assay, phenotype converters (AID 1240);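 note: 0% = Bcl-B with tracer peptide and DMSO and 100% = tracer peptide lacking Bcl-B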
# Conditions: GST-Bcl-B / FITC-TR3 peptide fluorescence polarization; stronger effect = higher value; compound at 3.75 mg/L
# Chain of Bcl-2-like protein 10 (Homo sapiens) (Q9HD36 whole entry, looked up): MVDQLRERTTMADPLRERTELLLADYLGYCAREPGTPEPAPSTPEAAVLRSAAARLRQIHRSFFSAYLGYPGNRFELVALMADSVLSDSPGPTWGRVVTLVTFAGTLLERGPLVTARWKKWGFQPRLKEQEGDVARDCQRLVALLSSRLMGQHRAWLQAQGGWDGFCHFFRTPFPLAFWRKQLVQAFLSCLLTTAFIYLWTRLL
row,Structure (SMILES),displacement [%]
1,CN1C(=O)NC(=O)/C(=C/c2ccc(I)o2)C1=O,9.2
2,Cc1cccc(N2C(=O)NC(=O)/C(=C/c3ccc(-c4ccc([N+](=O)[O-])cc4C)o3)C2=O)c1,76.7
3,O=c1c2ccccc2nc(-c2ccccc2F)n1-c1cccc(Cl)c1,-2.3
4,Cc1ccc(-n2c(C)cc(/C=C3/C(=O)NC(=O)N(C)C3=O)c2C)cc1,-10.4
5,Cc1nc2cc([N+](=O)[O-])ccc2c(=O)n1-c1ccc(Cl)cc1,71.3
6,O=C1NC(=O)C(=Cc2ccc(-c3cc([N+](=O)[O-])ccc3O)o2)C(=O)N1,109
7,O=C(Nc1ccc(Cl)c(-c2nc3ncccc3o2)c1)c1cccc(OCc2ccccc2)c1,-2.6
8,Cc1cc([N+](=O)[O-])ccc1-c1ccc(/C=C2/C(=O)NC(=O)N(C)C2=O)o1,11.4
9,CN1C(=O)NC(=O)/C(=C\c2ccc(C(=O)O)cc2)C1=O,1.8
10,Cc1cc(C=C2C(=O)NC(=O)NC2=O)c(C)n1C,2.4
11,Cc1cc(-c2ccc(C=C3C(=O)NC(=O)NC3=O)o2)ccc1[N+](=O)[O-],13.1
12,COc1ccc(C=C2C(=O)NC(=S)NC2=O)cc1OCc1ccccc1Cl,8.2
13,O=Cc1cn(Cc2ccc(Br)cc2)c2ccccc12,0.2
14,O=C1NC(=S)N(c2ccc(Br)cc2)C(=O)/C1=C/c1ccc(-c2ccccc2C(=O)O)o1,19.2
15,O=c1[nH]c(=O)n(-c2ccccc2)c(O)c1N=Nc1ccc(Br)cc1,120
16,C=CCc1cc(/C=C2\C(=O)NC(=O)N(c3cc(C)cc(C)c3)C2=O)cc(OC)c1O,-5.3
17,O=C(CNS(=O)(=O)c1ccccc1)Nc1ccc(Br)cc1C(=O)c1ccccc1,12
18,Clc1ccccc1CNCCc1c[nH]c2ccccc12,2
19,O=C(Cn1c[n+]([N-][N+](=O)[O-])cn1)Nc1ccc(NC(=O)Cn2c[n+]([N-][N+](=O)[O-])cn2)cc1,59.6
20,O=C1c2ccccc2NC(c2ccccc2F)N1c1ccccc1 (stereo unspecified),-0.3
21,Cn1cc(/C=C2\C(=O)NC(=O)N(Cc3ccccc3)C2=O)c2ccccc21,99.3
22,Cc1ccc(N2C(=O)NC(=O)/C(=C\c3ccccc3OCc3ccc(C(=O)O)cc3)C2=O)cc1,-9.2

row,Structure (SMILES),displacement [%]
1,CCOc1cc(C)cc2oc(=O)c3c(c12)CCC3,-1.5
2,C(=NCCCN1CCOCC1)c1c[nH]c2ccccc12,2.6
3,Cc1ccccc1-n1c(CN2C(=O)c3ccccc3C2=O)nc2ccccc2c1=O,-9.6
4,Cc1cc(/C=C2/C(=O)NC(=O)N(C)C2=O)c(C)n1-c1ccccc1,49.3
5,O=C1Nc2ccccc2/C1=C/c1nc2ccc(I)cc2c(=O)n1-c1ccccc1,4.5
6,COc1ccc(OCC(=O)Nc2ccc(Br)cc2C(=O)c2ccccc2)cc1,-8.4
7,O=C1NC(=S)NC(=O)C1=Cc1cccc(OS(=O)(=O)c2ccc3ccccc3c2)c1,3.4
8,Cc1cc(C)cc(N2C(=O)NC(=O)/C(=C\c3cc(C)n(C)c3C)C2=O)c1,90.5
9,Cc1nc2ccccc2c(=O)n1-c1ccc([N+](=O)[O-])cc1,11.9
10,Cc1ccc(-c2nc3ccccc3c(=O)n2-c2nccs2)cc1,-0.6
11,O=c1c2ccccc2[nH]c(=S)n1-c1ccccc1,-9.7
12,CN1C(=O)C(=Cc2ccccc2Cl)C(=O)N(C)C1=O,-0.3
13,CN1C(=O)C(=Cc2cccc(OCCOc3ccc([N+](=O)[O-])cc3)c2)C(=O)N(C)C1=O,6.4
14,O=C(ON1CC1(C(F)(F)F)C(F)(F)F)c1ccccc1 (stereo unspecified),3.2
15,COc1cccc(CN2CCNCC2)c1OC,15.6
16,Cc1cc(C=C2C(=O)NC(=O)NC2=O)c(C)n1-c1ccc(N(C)C)cc1,0.1
17,O=C(O)Cn1cc(/C=C2\C(=O)NC(=O)N(c3ccc(Cl)cc3)C2=O)c2ccccc21,-16.9
18,Cc1cc(C=C2C(=O)NC(=S)NC2=O)c(C)n1-c1ccc(Cl)cc1,36.9
19,COc1ccc(OC)c(-n2c(O)c(C=C3C=Nc4ccccc43)c(=O)[nH]c2=O)c1,118
20,Cc1ccc(N2C(=O)NC(=O)/C(=C\C=C\c3ccccc3)C2=O)cc1,21.4
21,COC(=O)COc1ccc(/C=C2\C(=O)NC(=S)N(c3ccc(C)cc3)C2=O)cc1OC,-13.5
22,O=c1c2ccccc2nc(/C=C/c2ccc(O)c(O)c2)n1-c1ccccc1,1.9

row,Structure (SMILES),displacement [%]
1,CC(C(=O)c1ccc(Cl)cc1Cl)n1cncn1 (stereo unspecified),-2.3
2,CSc1nc2ccccc2c(=O)n1-c1cccc(C)c1,-6.2
3,CCC(C)N1CCN(C(=O)COc2ccc(Cl)cc2)CC1 (stereo unspecified),9.2
4,COc1cc(C=C2C(=O)NC(=O)NC2=O)ccc1OCc1ccc(C(=O)O)cc1,0.6
5,CCn1cc(C=C2C(=O)NC(=S)NC2=O)c2ccccc21,136
6,O=C1c2ccccc2-c2onc3c(Br)cc(N4CC4)c1c23,178
7,COc1cccc(-n2c(/C=C/c3ccco3)nc3ccccc3c2=O)c1,106
8,O=[N+]([O-])/C=C/c1ccccc1OCc1ccc(Cl)cc1Cl,4.5
9,Cc1cc(C=C2C(=O)NC(=S)NC2=O)c(C)n1-c1ccccc1,104
10,COc1cccc(/C=C2/C(=O)NC(=O)N(c3cccc(C)c3)C2=O)c1O,3.1
11,O=c1[nH]c(=O)n(Cc2ccccc2)c(O)c1C=C1C=Nc2ccccc21,8.6
12,COc1ccc(CN2CCN(C(=O)Cc3ccccc3)CC2)cc1Br,-10
13,Cc1cc(/C=C2\C(=O)NC(=O)N(c3ccc(Cl)cc3)C2=O)c(C)n1C,1.7
14,O=C(Cc1ccccc1)N1CCN(Cc2cccnc2)CC1,9.9
15,COC(=O)C1C2C(=O)N(c3ccc([N+](=O)[O-])cc3)C(=O)C12c1ccc(C)cc1 (stereo unspecified),-32.2
16,O=C1NC(=O)N(Cc2ccccc2)C(=O)/C1=C/c1ccc2c(c1)OCO2,13.8
17,Cc1cc(Cl)ccc1OCC(=O)N1CCN(C)CC1,-6.7
18,Cc1cc(C=C2C(=O)NC(=S)NC2=O)c(C)n1-c1ccc(F)cc1,3.8
19,Cc1cc(C=C2C(=O)NC(=S)NC2=O)c(C)n1C,6.6
20,CN(C)c1ccc(/C=C2\C(=O)NC(=O)N(c3ccccc3Cl)C2=O)cc1,9.7
21,COc1ccc(C=C2C(=O)NC(=O)NC2=O)cc1OCc1ccc(Cl)cc1Cl,150
22,Nc1ccc(Br)cc1C(=O)c1ccc(Cl)cc1Cl,10

row,Structure (SMILES),displacement [%]
1,COc1ccccc1-n1c(/C=C/c2ccc(O)c(O)c2)nc2ccccc2c1=O,-24.6
2,CN1C(=O)C(=Cc2cn(Cc3ccc(F)cc3)c3ccccc23)C(=O)N(C)C1=O,138
3,CN1C(=O)NC(=O)/C(=C/c2cn(C)c3ccccc23)C1=O,108
4,CN1C(=O)NC(=O)/C(=C/c2ccc(-c3ccccc3[N+](=O)[O-])o2)C1=O,35.6
5,O=C(Cn1c[n+]([N-][N+](=O)[O-])cn1)Nc1ccc([N+](=O)[O-])cc1,16.4
6,Cc1ccc(N2C(=O)NC(=O)/C(=C\c3ccc(-c4ccc(Cl)c(C(=O)O)c4)o3)C2=O)cc1,6.3
7,O=C(CF)NC(Nc1ccc(Br)cc1)C(Cl)(Cl)Cl (stereo unspecified),8.3
8,COc1cccc(N2C(=O)CC(=O)NC2=O)c1,-8.2
9,Cc1cc(/C=C2\C(=O)NC(=S)N(c3ccccc3F)C2=O)c(C)n1C,14.1
10,O=C(Cn1c[n+]([N-][N+](=O)[O-])cn1)N1CCN(C(=O)Cn2c[n+]([N-][N+](=O)[O-])cn2)CC1,15
11,O=[N+]([O-])N=C1NC(OCc2ccccc2)C(OCc2ccccc2)N1 (stereo unspecified),1.4
12,COc1ccccc1-n1c(/C=C/c2ccc(O)cc2)nc2ccccc2c1=O,119
13,O=C1NC(=O)N(c2cccc(Br)c2)C(=O)/C1=C/c1ccco1,5.2
14,N#CC(C#N)=Cc1cccc2ccccc12,5.7
15,O=C1NC(=S)NC(=O)C1=Cc1ccc(-c2cc(Cl)c([N+](=O)[O-])cc2Cl)o1,19.3
16,COc1ccc(-c2ccc(C=C3C(=O)NC(=S)NC3=O)o2)c([N+](=O)[O-])c1,34.1
17,COc1ccc(OC)c(N2C(=O)CC(=O)NC2=O)c1,-5.1
18,O=C1NC(=O)C(=Cc2ccc3c(c2)OCO3)C(=O)N1,0.3
19,C=CCn1cc(C=C2C(=O)NC(=O)NC2=O)c2ccccc21,16.3
20,CCc1ccccc1N1C(=O)NC(=O)/C(=C\c2cc(C)n(C)c2C)C1=O,87.7
21,COC(=O)N1[C@H](c2ccccc2)[C@@H]1c1ccccc1,11.9
22,CN1C(=O)C(=Cc2ccc(-c3cc(C(=O)O)ccc3Cl)o2)C(=O)N(C)C1=O,-2.5

row,Structure (SMILES),displacement [%]
1,Cc1ccc(NC(=O)C2C(C)(C)C2(C)C)cc1C,6.9
2,COc1cccc(-n2c(/C=C/c3ccc(O)c(O)c3)nc3ccccc3c2=O)c1,27.7
3,CN1C(=O)NC(=O)/C(=C\c2ccc([N+](=O)[O-])o2)C1=O,17.3
4,Cc1cc(C=C2C(=O)NC(=O)NC2=O)c(C)n1C1CCCCC1,124
5,COc1ccccc1-n1c(/C=C/c2ccccc2O)nc2ccccc2c1=O,-6
6,COc1ccc(N2C(=O)NC(=O)/C(=C/c3ccc(SC)cc3)C2=O)cc1,-9.4
7,O=C1NC(=O)N(c2cccc(Br)c2)C(=O)/C1=C/c1ccc(-c2ccc(C(=O)O)cc2)o1,-56.7
8,Cc1ccc(N2C(=O)NC(=O)/C(=C\c3cn(CC(=O)O)c4ccccc34)C2=O)cc1,183
9,CCn1cc(C=C2C(=O)NC(=O)NC2=O)c2ccccc21,12.6
10,CN1C(=O)NC(=O)/C(=C/c2ccc(-c3ccc([N+](=O)[O-])cc3Br)o2)C1=O,-9.1
11,O=C1NC(=S)NC(=O)C1=Cc1ccc(-c2ccc([N+](=O)[O-])cc2Br)o1,29
12,COc1ccc(-n2c(/C=C/c3ccco3)nc3ccccc3c2=O)cc1,-27.1
13,Cc1ccc(-n2c(/C=C3/C(=O)Nc4ccc(Br)cc43)nc3ccccc3c2=O)cc1,4.3
14,O=c1oc2ccccc2c2c1C(c1ccc(Cl)cc1)c1c(c3ccccc3oc1=O)O2,10.3
15,COC(=O)C(=O)/C(=C\c1ccc(-c2ccccc2[N+](=O)[O-])o1)C(=O)c1ccccc1,56.7
16,COc1ccccc1CN1CCN(Cc2ccccc2F)CC1,-5.2
17,O=C1NC(=O)C(=Cc2ccc(N3CCOCC3)cc2)C(=O)N1,78.9
18,CN1C(=O)NC(=O)/C(=C/c2ccc(-c3cccc([N+](=O)[O-])c3)o2)C1=O,-20.5
